Reference: ChEMBL document CHEMBL2218924, “A broad activity screen in support of a chemogenomic map for kinase signalling research and drug discovery” (Biochem J, 2013)

Assays:
[1] = biological target: T1, Casein kinase II (Homo sapiens) (UniProt P67870+P68400+P19784); details: at 1 µM
[2] = biological target: T1, Casein kinase II (Homo sapiens); details: at 10 µM
[3] = biological target: Casein kinase II subunit alpha' (Homo sapiens) (UniProt P19784); details: at 1 µM
[4] = biological target: Casein kinase II subunit alpha' (Homo sapiens) (UniProt P19784); details: at 10 µM
[5] = biological target: Dual specificity protein kinase CLK2 (Homo sapiens) (UniProt P49760); details: at 1 µM
Sequence of Dual specificity protein kinase CLK2 (Homo sapiens) (P49760 whole entry, looked up): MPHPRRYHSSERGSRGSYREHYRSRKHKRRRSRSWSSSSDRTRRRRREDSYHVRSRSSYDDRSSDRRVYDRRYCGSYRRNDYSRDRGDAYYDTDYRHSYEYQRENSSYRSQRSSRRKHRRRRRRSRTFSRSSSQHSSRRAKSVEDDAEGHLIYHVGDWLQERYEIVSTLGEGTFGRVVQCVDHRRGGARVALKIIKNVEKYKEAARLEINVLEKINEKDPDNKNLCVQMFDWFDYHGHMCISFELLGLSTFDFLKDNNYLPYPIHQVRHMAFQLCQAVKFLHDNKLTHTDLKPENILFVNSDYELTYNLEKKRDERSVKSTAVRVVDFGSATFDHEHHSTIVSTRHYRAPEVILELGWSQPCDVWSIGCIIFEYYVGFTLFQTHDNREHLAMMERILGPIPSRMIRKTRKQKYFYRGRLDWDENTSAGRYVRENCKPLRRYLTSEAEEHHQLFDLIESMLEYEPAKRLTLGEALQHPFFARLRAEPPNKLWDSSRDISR

[6] = biological target: Dual specificity protein kinase CLK2 (Homo sapiens) (UniProt P49760); details: at 10 µM
[7] = biological target: Dual specificity protein kinase CLK3 (Homo sapiens) (UniProt P49761); details: at 1 µM
Sequence of Dual specificity protein kinase CLK3 (Homo sapiens) (P49761 whole entry, looked up): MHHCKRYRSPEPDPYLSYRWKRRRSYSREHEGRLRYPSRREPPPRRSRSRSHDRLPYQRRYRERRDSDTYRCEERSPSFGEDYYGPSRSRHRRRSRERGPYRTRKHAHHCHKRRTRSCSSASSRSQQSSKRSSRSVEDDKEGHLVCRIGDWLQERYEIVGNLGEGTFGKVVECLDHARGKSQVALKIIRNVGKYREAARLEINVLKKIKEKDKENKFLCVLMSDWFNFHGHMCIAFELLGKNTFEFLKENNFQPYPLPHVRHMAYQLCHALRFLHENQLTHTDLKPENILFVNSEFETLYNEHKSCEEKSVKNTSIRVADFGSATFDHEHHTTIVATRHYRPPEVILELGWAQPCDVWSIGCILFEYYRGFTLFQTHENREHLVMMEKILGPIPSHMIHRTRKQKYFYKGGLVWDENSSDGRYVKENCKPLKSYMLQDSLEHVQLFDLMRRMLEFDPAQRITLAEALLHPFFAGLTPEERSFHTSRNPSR

[8] = biological target: Dual specificity protein kinase CLK3 (Homo sapiens) (UniProt P49761); details: at 10 µM
[9] = biological target: Tyrosine-protein kinase CSK (Homo sapiens) (UniProt P41240); details: at 1 µM
Sequence of Tyrosine-protein kinase CSK (Homo sapiens) (P41240 2-450 limits assumed): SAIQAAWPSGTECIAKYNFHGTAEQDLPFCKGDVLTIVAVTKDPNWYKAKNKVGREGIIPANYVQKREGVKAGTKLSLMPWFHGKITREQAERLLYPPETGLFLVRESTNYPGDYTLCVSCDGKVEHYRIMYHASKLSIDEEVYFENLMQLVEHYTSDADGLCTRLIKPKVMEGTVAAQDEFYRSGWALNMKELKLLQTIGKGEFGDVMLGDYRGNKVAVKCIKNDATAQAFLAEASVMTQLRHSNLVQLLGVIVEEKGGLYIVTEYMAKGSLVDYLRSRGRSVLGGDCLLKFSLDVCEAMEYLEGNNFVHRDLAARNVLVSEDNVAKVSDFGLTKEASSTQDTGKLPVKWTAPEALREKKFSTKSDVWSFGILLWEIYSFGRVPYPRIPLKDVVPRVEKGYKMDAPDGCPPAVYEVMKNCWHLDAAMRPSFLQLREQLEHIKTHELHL

[10] = biological target: Tyrosine-protein kinase CSK (Homo sapiens) (UniProt P41240); details: at 10 µM

Sequence of Casein kinase II subunit alpha' (Homo sapiens) (P19784 whole entry, looked up): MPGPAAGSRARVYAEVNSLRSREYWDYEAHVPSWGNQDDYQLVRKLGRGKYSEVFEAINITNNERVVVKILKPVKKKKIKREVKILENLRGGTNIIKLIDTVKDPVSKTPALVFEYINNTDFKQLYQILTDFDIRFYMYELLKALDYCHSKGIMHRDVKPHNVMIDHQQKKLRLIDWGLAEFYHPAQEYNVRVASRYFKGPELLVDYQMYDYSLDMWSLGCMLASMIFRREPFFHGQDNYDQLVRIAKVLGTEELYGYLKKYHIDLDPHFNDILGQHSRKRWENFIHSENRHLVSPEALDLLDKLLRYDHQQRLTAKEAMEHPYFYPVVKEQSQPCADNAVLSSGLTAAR
T1 sequence (P19784 whole entry, looked up): as above
T1 sequence (P67870 whole entry, looked up): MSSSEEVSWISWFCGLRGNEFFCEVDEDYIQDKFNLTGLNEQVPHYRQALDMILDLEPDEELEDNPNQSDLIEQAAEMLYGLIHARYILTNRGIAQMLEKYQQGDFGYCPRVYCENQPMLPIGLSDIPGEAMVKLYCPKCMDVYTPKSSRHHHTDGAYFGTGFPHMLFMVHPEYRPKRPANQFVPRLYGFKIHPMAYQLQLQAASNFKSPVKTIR
T1 sequence (P68400 whole entry, looked up): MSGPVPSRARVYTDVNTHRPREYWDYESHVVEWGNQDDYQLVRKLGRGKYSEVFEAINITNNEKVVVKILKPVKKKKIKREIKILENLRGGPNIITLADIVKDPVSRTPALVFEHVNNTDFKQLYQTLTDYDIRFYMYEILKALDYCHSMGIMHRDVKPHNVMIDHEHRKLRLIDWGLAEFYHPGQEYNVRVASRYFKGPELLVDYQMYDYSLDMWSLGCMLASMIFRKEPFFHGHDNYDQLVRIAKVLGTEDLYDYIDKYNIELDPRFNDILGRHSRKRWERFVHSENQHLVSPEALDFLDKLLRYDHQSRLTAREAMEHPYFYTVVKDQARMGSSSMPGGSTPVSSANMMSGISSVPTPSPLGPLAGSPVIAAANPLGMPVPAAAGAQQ

| SMILES | residual activity [1] [%] | residual activity [2] [%] | residual activity [3] [%] | residual activity [4] [%] | residual activity [5] [%] | residual activity [6] [%] | residual activity [7] [%] | residual activity [8] [%] | residual activity [9] [%] | residual activity [10] [%] |
| --- | --- | --- | --- | --- | --- | --- | --- | --- | --- | --- |
| Nc1ccc2ncnc(NCCc3ccc(Oc4ccccc4)cc3)c2c1 | 100 | 101 | 109 | 100 | 87 | 69 | 94 | 92 | 118 | 91 |
| COc1ccc(S(=O)(=O)N(CCO)c2ccccc2CN(C)C/C=C/c2ccc(Cl)cc2)cc1 | 89 | 94 | 106 | 95 | 127 | 102 | 89 | 86 | 115 | 84 |
| CO[C@H]1[C@@H](OC)C[C@H](C)[C@@H](OC)C2=CC(=O)C=C(NC(=O)/C(C)=C/C=C/[C@H](OC)[C@@H](OC(N)=O)/C(C)=C/[C@@H]1C)C2=O | 88 | 111 | 99 | 99 | 100 | 110 | 88 | 89 | 108 | 118 |
| O=C1Nc2cc(Br)ccc2/C1=C1/Nc2ccccc2/C1=N\O | 94 | 86 | 94 | 57 | 92 | 74 | 79 | 54 | 94 | 89 |
| O=c1cc(-c2cccc3c2Sc2ccccc2S3)oc(N2CCOCC2)c1 | 106 | 109 | 107 | 104 | 104 | 92 | 100 | 87 | 103 | 99 |
| Cc1ccc(S(=O)(=O)/C=C/C#N)cc1 | 116 | 98 | 114 | 103 | 110 | 112 | 96 | 96 | 116 | 105 |
| Cc1cc(Nc2nc(-c3ccccc3)nc3ccccc23)n[nH]1 | 43 | -2 | 21 | -2 | 10 | 8 | 53 | 15 | 102 | – |
| O=c1c2ccccc2[nH]c(=S)n1CCN1CCC(=C(c2ccc(F)cc2)c2ccc(F)cc2)CC1 | 89 | 116 | 125 | 93 | 115 | 94 | 90 | 64 | 120 | 98 |
| O=Nc1c(-c2c(O)[nH]c3ccccc23)[nH]c2ccccc12 | 112 | 78 | 102 | 58 | 14 | 4 | 79 | 54 | 101 | 78 |
| O=C1NC(=O)/C(=C/c2ccc3c(c2)OC(F)(F)O3)S1 | 32 | 2 | 52 | 0 | 116 | 75 | 91 | 94 | 121 | 117 |
| COc1ccc(CNc2nc(N(CCO)CCO)nc3c2ncn3C(C)C)cc1 | 96 | 101 | 100 | 107 | 48 | 18 | 87 | 62 | 106 | 96 |
| CC(C)n1cnc2/c(=N/c3cccc(Cl)c3)nc(NCCO)[nH]c21 | 89 | 86 | 108 | 103 | 19 | 6 | 55 | 12 | 101 | 88 |
| CC[n+]1c(/C=C/N(C)c2ccccc2)n(-c2ccccc2)c2ccc(-c3nc4ccccc4s3)cc21 | 109 | 105 | 134 | 90 | 109 | 108 | 91 | 58 | 103 | 95 |
| COc1cccc(-c2cc(=O)c3ccccc3o2)c1N | 94 | 96 | 119 | 106 | 116 | 105 | 90 | 71 | 104 | 111 |
| CCN(CC)CCCCN1c2ccccc2Oc2ccc(Cl)cc21 | 104 | 103 | 137 | 101 | 117 | 127 | 89 | 92 | 113 | 102 |
| CC(C)n1cnc2c(NCc3ccccc3)nc(NCCCO)nc21 | 102 | 94 | 110 | 108 | 53 | 14 | 88 | 67 | 104 | 100 |

| SMILES | residual activity [1] [%] | residual activity [2] [%] | residual activity [3] [%] | residual activity [4] [%] | residual activity [5] [%] | residual activity [6] [%] | residual activity [7] [%] | residual activity [8] [%] | residual activity [9] [%] | residual activity [10] [%] |
| --- | --- | --- | --- | --- | --- | --- | --- | --- | --- | --- |
| O=[N+]([O-])c1ccc(-c2nc(-c3ccc(F)cc3)c(-c3ccncc3)[nH]2)cc1 | 100 | 108 | 114 | 114 | 122 | 107 | 89 | 87 | 108 | 105 |
| Cn1cc(/C=C2\C(=O)Nc3ccc(S(N)(=O)=O)cc32)c2ccccc21 | 79 | 111 | 124 | 80 | 35 | 14 | 45 | -3 | 114 | 92 |
| Cn1nc2c3c(cccc31)C(=O)c1ccccc1-2 | 87 | 59 | 99 | 65 | 86 | 83 | 76 | 66 | 101 | 90 |
| Oc1n[nH]c2nnc(-c3c(-c4ccccc4)nn4ccccc34)cc12 | 92 | 82 | 110 | 91 | 114 | 118 | 85 | 96 | 93 | 84 |
| COc1cc2ncnc(N3CCN(C(=O)Nc4ccc(Oc5ccccc5)cc4)CC3)c2cc1OC | 87 | 105 | 111 | 65 | 84 | 55 | 64 | 68 | 109 | 113 |
| NC(=O)c1ccc2[nH]c(-c3ccc(Oc4ccc(Cl)cc4)cc3)nc2c1 | 100 | 92 | 92 | 102 | 101 | 104 | 89 | 82 | 105 | 102 |
| O=C1NC(=O)/C(=C\c2ccc3nccnc3c2)S1 | -13 | -12 | -12 | -5 | 43 | 6 | 19 | -1 | 102 | 99 |
| CCOc1cc2ncnc(Nc3cccc(Br)c3)c2cc1OCC | 89 | 104 | 113 | 95 | 102 | 68 | 92 | 59 | 95 | 66 |
| O=C1Nc2ccccc2/C1=C1/Nc2ccccc2/C1=N\OCCC(O)CO (configuration not stated) | 73 | 22 | 46 | 3 | 2 | 4 | 58 | 25 | – | – |
| O=C1NC(=O)c2c1c1c3ccccc3[nH]c1c1[nH]c3cc(Br)ccc3c21 | 104 | 94 | 96 | 86 | 98 | 87 | 82 | 81 | 96 | 84 |
| CCC(=O)Nc1ccc2ncnc(Nc3cccc(Br)c3)c2c1 | 107 | 101 | 125 | 90 | 125 | 105 | 76 | 142 | 104 | 93 |
| Cc1nc2cc3nc(-c4cccs4)cnc3cc2n1C | 102 | 104 | 130 | 92 | 114 | 63 | 99 | 53 | 110 | 109 |
| COc1ccc(C(=O)Nc2sc3c(c2C(N)=O)CCCC3)cc1OC | 95 | 115 | 126 | 91 | 90 | 82 | 50 | 52 | 101 | 99 |
| Cc1nc(-c2ccccc2)c(-c2ccncc2)o1 | 103 | 98 | 102 | 92 | 114 | 96 | 82 | 84 | 108 | 104 |
| N#C/C(=C(\N)Sc1ccc(N)cc1)c1ccccc1C(F)(F)F | 96 | 99 | 108 | 104 | 97 | 94 | 95 | 92 | 106 | 87 |
